hiPSC survival = hiPSC single-cell survival enhancement; actives 0.044% (n = 360,000); ATPlite luminescence; 100% = ROCK inhibitor wells, 0% = DMSO; survival enhancement, % at 20 µM; in the data active means survival enhancement above about 18%;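 further: cells exposed to compounds for 16 hours before the ATP read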
KKLEB tox = CF airway cell cytotoxicity counter-screen; actives 0.36% (n = 360,000); AID 602141; KKLEB CF airway cells viability, ATPlite luminescence, overnight; hits give low values; cells stimulated with P. aeruginosa culture filtrate; activity change (cytotoxicity), % at 5 µM;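 active means corrected activity change at or below -50% at 5 µM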
CF NFkB inh = inhibitors of cystic fibrosis induced NF-kB | inhibition, % at 5 µM | actives 0.86% (n = 360,000) | AID 588850 | KKLEB NF-kB-GFP reporter, PAF-induced, GFP fluorescence overnight;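 active means at least 50% inhibition at 5 µM, scaled per plate between neutral and stimulator controls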;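 further: PAF is a Pseudomonas aeruginosa culture filtrate used as stimulus; plate controls were PAF-stimulated DMSO wells for no effect and unstimulated DMSO wells for full effect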
HIF-2a block = blocks HIF-2a reporter activity. actives 0.72% (n = 360,000). AID 624352. 786-0 RCC cells HIF-2a reporter, luciferase luminescence, overnight. inhibition, % at 18.8 µM;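 active means inhibition of the luminescence signal of 40% or more relative to plate controls, in a single-dose primary screen at 18.75 µM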
C8 TRAIL sens = sensitizes caspase-8 expressing cells to TRAIL; NB7+C8 cells + TRAIL, ATPlite viability luminescence; inhibition (viability loss, TRAIL sensitization), % at 10 µM; actives 1% (n = 360,000); AID 624354;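 active means compounds causing at least 50% loss of cell viability in the single-dose screen, relative to plate controls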
PPC-1+TRAIL kill = compounds killing PPC-1 cancer cells with TRAIL present (potentiator screen, no TRAIL-free arm); PPC-1 cells + TRAIL, ATPLite viability luminescence; cell killing (% activity), % at 4 µM or 5 µM; actives 0.41% (n = 220,000);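 active means cell killing above 50% in the first pass at 4 µM, then a duplicate retest at 5 µM averaging 50% or more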;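 further: plate controls were cells with TRAIL plus DMSO for no effect and medium-only wells lacking cells for full effect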
Starred values were filed as active, the others as inactive. The list is not random: actives were taken first. Their share in the collection is about 2.2%.

N#C/C(=C/c1ccc(N2CCCCCC2)o1)c1ccc(Cl)cc1 was read as hiPSC survival -5, KKLEB tox -40, CF NFkB inh 71*, HIF-2a block 45*, C8 TRAIL sens 39 and PPC-1+TRAIL kill 3.
Screening COC(=O)C1=C(C)N(Cc2ccccc2)C(=NCc2ccccc2)N[C@H]1c1cccc(C(F)(F)F)c1 returned hiPSC survival -4, KKLEB tox -38, CF NFkB inh 28, HIF-2a block 9 and C8 TRAIL sens 78*.
For c1coc(-c2ccc3nncn3c2)c1 the results were hiPSC survival 1, KKLEB tox 15, CF NFkB inh -10, HIF-2a block 8 and C8 TRAIL sens -1.
`CCOC(=O)Cc1csc(NC(=O)c2cc3c(s2)CCCC3)n1` gave hiPSC survival -3, KKLEB tox 4, CF NFkB inh 11, HIF-2a block -31, C8 TRAIL sens 54* and PPC-1+TRAIL kill 48.
`CN(C)CCCN(C(=O)c1ccc(C(=O)c2ccccc2)cc1)c1nc2ccc(F)cc2s1` gave hiPSC survival 0, KKLEB tox -8, CF NFkB inh 25, HIF-2a block -21 and C8 TRAIL sens 49*.
For CCCC(=O)N1CCN(c2ccc(NC(=O)c3cccs3)cc2Cl)CC1 the results were hiPSC survival -1, KKLEB tox 11, CF NFkB inh 16, HIF-2a block -6 and C8 TRAIL sens -5.
Screening NC(CSC1(c2ccc(Cl)cc2)c2ccccc2-c2ccccc21)C(=O)O (centres undefined) returned hiPSC survival 1, KKLEB tox -14, CF NFkB inh -22, HIF-2a block -2 and C8 TRAIL sens -10.
O=[N+]([O-])c1ccc(COc2cccc(CN3CCOCC3)c2)cc1 was read as hiPSC survival 8, KKLEB tox 7, CF NFkB inh -42, HIF-2a block -66 and C8 TRAIL sens 13.
Screening O=C(O)CCCNS(=O)(=O)c1ccc(F)cc1 returned hiPSC survival 0, KKLEB tox 9, CF NFkB inh -3, HIF-2a block 9, C8 TRAIL sens -19 and PPC-1+TRAIL kill 12.
For CSc1ccc(CN2CCC(C)(Oc3cccc(C#N)c3)C2)cc1 (centres undefined) the results were hiPSC survival -4, KKLEB tox 2, CF NFkB inh -23, HIF-2a block -21 and C8 TRAIL sens 1.
NC(=S)n1[nH]c(-c2ccc([N+](=O)[O-])cc2)c(N=Nc2cccc([N+](=O)[O-])c2)c1=O was read as hiPSC survival 4, KKLEB tox -36, CF NFkB inh 12, HIF-2a block -51, C8 TRAIL sens 53* and PPC-1+TRAIL kill 2.
CCCCC[C@@H](C)N1C[C@H](COCc2ccccc2)Oc2cc(N3CC[C@H](N(C)C)C3)ccc2S1(=O)=O was read as hiPSC survival 0, HIF-2a block 22 and C8 TRAIL sens 69*.
`CC(C)NC(=O)C1CCN(c2ccc(S(=O)(=O)N3CCOCC3)cc2Cl)CC1` gave hiPSC survival 0, KKLEB tox 8, CF NFkB inh 5, HIF-2a block 4, C8 TRAIL sens 1 and PPC-1+TRAIL kill 0.
Screening O=[N+]([O-])c1ccc(S(=O)Cc2ccccc2)c([N+](=O)[O-])c1 (centres undefined) returned hiPSC survival -5, KKLEB tox -20, CF NFkB inh 86*, HIF-2a block 93* and C8 TRAIL sens 66*.
For Cc1cc(C(=O)Nc2sc3c(c2C#N)CCC3)no1 the results were hiPSC survival -1, KKLEB tox -6, CF NFkB inh 8, HIF-2a block -155, C8 TRAIL sens 51* and PPC-1+TRAIL kill 24.
Screening Cc1ccc(S(=O)(=O)CCC(=O)NCc2ccccc2F)cc1 returned hiPSC survival 0, KKLEB tox -9, CF NFkB inh -7, HIF-2a block 6 and C8 TRAIL sens 4.
Screening O=Nc1c(-c2c(O)[nH]c3cc(Br)ccc23)[nH]c2ccccc12 returned hiPSC survival -4, KKLEB tox -8, CF NFkB inh 107*, HIF-2a block -17 and C8 TRAIL sens 84*.
